In PubChem BioAssay AID488975 (Johns Hopkins Ion Channel Center, 2010):
Out of some 310,000 compounds screened, about 2,600 (0.84%) were called active.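 The calls were made as follows: active = B-score over 3 SD under the library average, and starting fluorescence ratio not unusually high; inactive = the rest.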 Many of the other results were omitted from the sample, so actives are more common in it than they were.

Molecular target: High affinity choline transporter 1 (Homo sapiens) (UniProt Q9GZV3)
Experiment: inhibits the human high affinity choline transporter (AID 488975);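 as to B-score: choline stimulus applied at its EC90 after an EC20 pre-addition; B-score computed on integrated fluorescence ratio after choline addition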
Details: CHT-expressing cells, membrane potential dye, choline response, at 10 µM; hits give low values

Chain of High affinity choline transporter 1 (Homo sapiens) (Q9GZV3 whole entry, looked up): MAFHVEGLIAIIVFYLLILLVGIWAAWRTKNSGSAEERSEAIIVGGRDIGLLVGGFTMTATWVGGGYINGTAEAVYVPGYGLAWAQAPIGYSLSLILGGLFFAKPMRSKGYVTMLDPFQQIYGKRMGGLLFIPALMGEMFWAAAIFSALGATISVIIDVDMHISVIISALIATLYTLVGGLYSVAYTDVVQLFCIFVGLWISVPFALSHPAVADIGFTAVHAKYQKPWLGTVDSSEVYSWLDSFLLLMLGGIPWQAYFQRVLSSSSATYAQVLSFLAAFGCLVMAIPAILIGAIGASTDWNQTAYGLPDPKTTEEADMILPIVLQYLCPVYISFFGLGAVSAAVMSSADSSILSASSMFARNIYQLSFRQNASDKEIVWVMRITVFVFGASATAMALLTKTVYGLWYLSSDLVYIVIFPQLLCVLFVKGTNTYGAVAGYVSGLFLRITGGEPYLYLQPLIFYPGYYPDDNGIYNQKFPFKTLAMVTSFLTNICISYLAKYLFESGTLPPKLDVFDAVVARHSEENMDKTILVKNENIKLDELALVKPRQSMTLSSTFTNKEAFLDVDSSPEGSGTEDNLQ

| Compound | B-score |
| --- | --- |
| COc1ccc(/C=N/NC(=O)c2cc(-c3cccc(C)c3)nc3ccccc23)cc1O | inactive |
| CCOC(=O)c1ccc(NC(=O)c2cccnc2)cc1 | inactive |
| Cc1csc(=O)n1CC(=O)OCC(=O)N(CC(C)C)c1c(N)n(Cc2ccccc2)c(=O)[nH]c1=O | inactive |
| CCOC(=O)N1CCN(C(=O)C2CCN(c3ncnc4c3sc3cccc(F)c34)CC2)CC1 | -5.37 (active) |
| Nc1nc(NCC(=O)O)nc(N2CCCCCC2)c1[N+](=O)[O-] | inactive |
| COc1ccc(C(=O)NC2CC2)cc1OC1CCN(Cc2cnn(C)c2)CC1 | inactive |
| Cc1cc(OCC(=O)N(C)c2c(N)n(Cc3ccccc3)c(=O)[nH]c2=O)c(C(C)C)cc1Cl | inactive |
| Cc1cc(C)c(-c2c(O)c3ccccc3n(C)c2=O)c(C)c1 | inactive |
| COc1cc(C(=O)N2CCN(C/C=C/c3ccccc3)CC2)cc(OC)c1C | inactive |
| CCOc1ccc(NS(=O)(=O)c2ccc(C(=O)NCC(c3ccccc3OC)N3CCCC3)cc2)cc1 (centres undefined) | inactive |
| CC1CCN(c2ccc(C(=O)Nc3nnc(C4CC4)s3)cc2[N+](=O)[O-])CC1 | inactive |
| Cc1ccc(C(=O)N/C(=C/C=C/c2ccccc2)C(=O)NCc2ccco2)cc1 | -7.21 (active) |
| CCOc1ccc(CCNC(=O)COC(=O)C2CCN(c3ccc(C(F)(F)F)cn3)CC2)cc1OCC | inactive |
| COc1cc(C(=O)NCC(=O)N2CC=C(c3ccccc3)CC2)cc(OC)c1OC | inactive |
| COc1ccc(C(=O)NC(=S)NNC(=O)c2c(-c3ccccc3)noc2C)cc1 | inactive |
| COCCNC(=O)c1ccc(-n2c(SCc3cccnc3)nc3ccccc3c2=O)cc1 | inactive |
| Cc1c(NC(=S)Nc2ccccc2)c(=O)n(-c2ccccc2)n1C | inactive |
| Cc1cc(C)n(-c2cc(Oc3ccccc3)ncn2)n1 | inactive |
| CCOC(=O)C(C)N(c1ccccc1Cl)S(C)(=O)=O (centres undefined) | inactive |
| O=C(N/N=C/c1cc(Cl)cc([N+](=O)[O-])c1O)C(O)(c1ccccc1)c1ccccc1 | inactive |
| Cc1ccc(S(=O)(=O)NCCC(=O)NC2CCN(Cc3ccccc3)CC2)cc1 | inactive |
| CCC(C)NC(=O)c1ccc(N2CCC3(CC2)OCCO3)c([N+](=O)[O-])c1 (centres undefined) | inactive |
| O=C(Nc1ccc(F)c([N+](=O)[O-])c1)C1CCCO1 (centres undefined) | inactive |
| CCC(=O)Nc1nnc(S(=O)(=O)N(CC(C)C)c2ccccc2)s1 | -5.75 (active) |
| COc1ccc(-n2nnnc2SCC(=O)c2ccc(OC)c(OC)c2)cc1 | inactive |

| Compound | B-score |
| --- | --- |
| CCOc1ccccc1Nc1ccc(C(=O)O)cc1[N+](=O)[O-] | inactive |
| CCN1C(=O)[C@H]2[C@@H](c3ccc(SC4CCCCC4)c(OC)c3)N[C@@](Cc3ccccc3)(C(=O)OC)[C@H]2C1=O | inactive |
| COc1ccc(N2C(=O)C(Cc3ccccc3)NC2=S)cc1 (centres undefined) | inactive |
| COc1ccc(CNC(=O)c2ccc3oc(C(C)C)nc3c2)cc1 | inactive |
| O=C(NCCC1CCCCN1S(=O)(=O)c1ccc(F)cc1)C(=O)NC1CC1 (centres undefined) | inactive |
| Cn1cccc1/C=C1\SC(=S)N(NC(=O)c2ccc(Cl)cc2)C1=O | inactive |
| CCn1c(=O)cc(O)c2ccccc21 | inactive |
| CN(C)CCCN(C(=O)c1ccc(S(=O)(=O)N2CCCCCC2)cc1)c1nc2cc3c(cc2s1)OCCO3 | inactive |
| Cc1c(NC(=O)C(C)OC(=O)c2c3c(nc4ccccc24)CCC(C)C3)c(=O)n(-c2ccccc2)n1C (centres undefined) | inactive |
| CC(Oc1ccc2ccccc2c1)C(=O)NNC(=S)NC(=O)c1ccco1 (centres undefined) | -5.21 (active) |
| CCc1ccc2c(c1)C(c1ccc([N+](=O)[O-])cc1)=NNC(c1ccccc1)=N2 | inactive |
| COc1ccc(C(=O)NNC(=S)NC(=O)c2ccccc2)cc1 | -5.26 (active) |
| COc1ccc(N2C(=O)CNC2=S)cc1 | -7.99 (active) |
| Cc1[nH]c2ccccc2c1C(=O)CN1CC(C)CC(C)C1 (centres undefined) | inactive |
| O=C(Nn1c(SCc2ccc([N+](=O)[O-])cc2)nc2ccccc2c1=O)c1ccc(F)cc1 | inactive |
| O=C(COC(=O)c1cc(S(=O)(=O)N2CCCCC2)ccc1Cl)NCc1ccco1 | inactive |
| COC(=O)[C@@]12CCCN1[C@H](c1ccc(-c3ccc(F)cc3)c(OC)c1)[C@H]1C(=O)N(C)C(=O)[C@H]12 | inactive |
| O=[N+]([O-])c1ccccc1Nc1ccc(O)cc1 | -5.48 (active) |
| COc1ccc(NC(=O)CN2C(=O)CSc3ccc(S(=O)(=O)N4CCC(C)CC4)cc32)cc1 | inactive |
| O=S(=O)(Nc1ccccn1)c1cccc(S(=O)(=O)c2ccc(Cl)cc2)c1 | inactive |
| CCCCCn1c(=O)c(C(=O)OCC)c(Cl)c2ccccc21 | -5.74 (active) |
| CC(=O)OCCOCn1cnn2c(=O)c(Br)c(C)nc12 | -5.09 (active) |
| Oc1ccccc1N1CCN(c2ncnc3sc(-c4ccccc4)cc23)CC1 | inactive |
| COc1ccc(C(=O)Nc2ccc(S(=O)(=O)Nc3onc(C)c3C)cc2)cc1OC | inactive |
| CCOC(=O)N1CCN(C(=O)c2ccc(CN(c3ccc(C)c(C)c3)S(C)(=O)=O)cc2)CC1 | -6.25 (active) |

| Compound | B-score |
| --- | --- |
| O=C(Nc1cccc(C(F)(F)F)c1)c1ccc(N2CCNCC2)c([N+](=O)[O-])c1 | inactive |
| COc1cccc(N2CC(NS(=O)(=O)c3ccc(Cl)cc3)CC2=O)c1 (centres undefined) | inactive |
| O=C(Cn1ncc2c3ccccc3n(Cc3ccccc3)c2c1=O)NCCCN1CCOCC1 | -8.06 (active) |
| Cc1cc(=O)[nH]c(SCc2cc(Cl)ccc2OC(F)F)n1 | inactive |
| COCCn1c(CN(Cc2ccccc2)Cc2ccccc2)nc2c1c(=O)n(C)c(=O)n2C | inactive |
| CCOc1ccc(CC(=O)Nc2ccc(S(=O)(=O)Nc3cc(C)on3)cc2)cc1OCC | inactive |
| Cc1nn(CC(=O)NCC2CCCO2)c(=O)c2cc3ccccc3n12 (centres undefined) | -5.7 (active) |
| CCn1c(SCCC(C)C)nnc1-c1c[nH]c2ccccc12 | -5.53 (active) |
| COC(=O)CN1C(C)=Nc2ccc(Br)cc2C1c1ccccc1 (centres undefined) | -5.31 (active) |
| O=C(Nc1ncccc1O)c1ccc(C(=O)c2ccccc2)cc1 | inactive |
| O=C(NNC(=O)c1ccc(Cl)cc1Cl)c1cccs1 | inactive |
| COc1cc(N)c(Cl)cc1C(=O)OCC(=O)c1ccc2c(c1)NC(=O)CO2 | inactive |
| O=C(Cc1ccc(S(=O)(=O)N2CCOCC2)s1)NCCOc1ccccc1F | inactive |
| CCOC(=O)C(Cc1ccccc1)NC(=O)CCC(=O)c1ccc(OC)cc1 (centres undefined) | inactive |
| Cc1ccccc1OCC(=O)NNC(=O)c1ccc(-n2cncn2)c([N+](=O)[O-])c1 | inactive |
| CC(=O)c1ccc(Oc2cc(C)nc(-n3nc(C)cc3C)n2)cc1 | -5.97 (active) |
| CCC(C(=O)N1CCOCC1)n1c(C(=O)OC)cc2occc21 (centres undefined) | -6.51 (active) |
| O=C(NCCCc1ccccc1)C(=O)c1c[nH]c2ccccc12 | inactive |
| CC(C)CN(C(=O)c1ccc2c(c1)OCO2)C1CCS(=O)(=O)C1 (centres undefined) | inactive |
| O=C(Nc1nonc1-c1ccc(Cl)cc1)c1ccco1 | -5.55 (active) |
| Cc1ccc(Cl)c(OCC(=O)N(C)CC(=O)Nc2ccc(N3CCOCC3)cc2)c1 | inactive |
| O=C(COc1ccccc1Cl)Nc1ccccc1C(=O)NC1CC1 | inactive |
| Cc1onc(-c2ccccc2Cl)c1C(=O)OCc1nnc(-c2ccccc2)o1 | inactive |
| Cn1cccc1C(=O)NNC(=O)COc1ccc(Br)cc1 | inactive |
| Cc1ccc(SCC(=O)Nc2nncs2)cc1 | inactive |

| Compound | B-score |
| --- | --- |
| O=[N+]([O-])c1cc(Cl)cc(/C=N/NC(=S)Nc2cc(S(=O)(=O)N3CCOCC3)ccc2Cl)c1O | -11.3 (active) |
| Cc1sc2c(c1C)c(=O)n(-c1ccccc1)c(=O)n2CC(=O)NCC1CCCO1 (centres undefined) | inactive |
| Cc1ccc(N2CC(C(=O)N3CCC4(CC3)CC(=O)c3ccccc3O4)CC2=O)cc1C (centres undefined) | inactive |
| Cc1ccc(S(=O)(=O)N2CCOCC2)cc1C(=O)Nc1ccccc1N1CCCC1 | inactive |
| COc1cccc(NC(=O)CSc2nccn(-c3ccc4c(c3)OCCO4)c2=O)c1 | inactive |
| O=C(O/N=C(/c1ccccc1)c1ccncc1)c1ccccc1[N+](=O)[O-] | -5.03 (active) |
| COc1ccc(CCNC(=O)C(=O)NCC2CCCN2S(=O)(=O)c2cccs2)cc1OC (centres undefined) | inactive |
| CCCCCCc1cc2cc(-c3nnc(-c4ccccc4)o3)c(=O)oc2cc1O | inactive |
| CC(=O)CC(CC(=O)NC1CCCCC1)c1ccccc1 (centres undefined) | inactive |
| COc1cc(C(=O)NCC(=O)NCCSc2ccc(Br)cc2)cc(OC)c1OC | inactive |
| CCCCC(=O)Nc1cc(C)c2c(=O)oc3ccccc3c2n1 | inactive |
| COCCNc1nc(N)c([N+](=O)[O-])c(N2CCCCCC2)n1 | inactive |
| COc1ccc(S(=O)(=O)N2CCCC2CNC(=O)C(=O)NC2CC2)cc1 (centres undefined) | inactive |
| C[N+](C)(CCCCCC[N+](C)(C)CCCN1C(=O)c2cccc3cccc(c23)C1=O)CCCN1C(=O)c2cccc3cccc(c23)C1=O | inactive |
| Cc1noc(C)c1CSCC(=O)Nc1ccc(Br)cc1Cl | inactive |
| Cc1cc(C)c(S(=O)(=O)n2cc(C(C)C(N)C(=O)O)c3ccccc32)c(C)c1 (centres undefined) | inactive |
| Cc1[nH]c2ccccc2c1C(=O)CN1CCCC(C)C1 (centres undefined) | -6.04 (active) |
| COc1ccccc1CNC(=O)CCn1c(=O)sc2ccccc21 | inactive |
| COc1cc2ccccc2cc1C(=O)Nc1ccc(S(=O)(=O)Nc2cc(C)on2)cc1 | -5.68 (active) |
| CC(C)n1c(=O)[nH]c2cc(C(=O)Nc3ccccc3)ccc21 | inactive |
| CC1CCCCN1CCCNC(=O)Cn1ncc2c([nH]c3ccccc32)c1=O (centres undefined) | inactive |
| CN1CCN(S(=O)(=O)c2cccc(C(=O)O)c2)CC1 | inactive |
| COCCn1cnc2c1c(=O)n(Cc1ccc(Br)cc1)c(=O)n2Cc1ccccc1 | inactive |
| COc1ccc(NC(=O)c2sc(N)nc2-c2ccccc2)cc1 | -8.57 (active) |
| CS(=O)(=O)N1CCN(c2ccc(C(=O)NC3C4CC5CC(C4)CC3C5)cc2[N+](=O)[O-])CC1 (centres undefined) | inactive |

| Compound | B-score |
| --- | --- |
| Cc1c(Cl)cccc1NC(=O)NCc1ccc(C)n1C | inactive |
| O=C(CCc1ccccc1)NNC(=O)c1ccc(Br)cc1 | inactive |
| C/C(=N\NC(=O)c1cccnc1)c1ccc(-c2ccccc2)cc1 | inactive |
| O=C(CCCCO)c1ccc(O)c(Cl)c1 | inactive |
| CCCNC(=O)CCn1cc(-c2ccc(OC)cc2)nc1CCN | inactive |
| CCN(CC)CCn1c2c(c(SCC(=O)Nc3nc4ccccc4s3)nc1=O)CCCC2 | inactive |
| CC(C)C(=O)Nc1cccc(NC(=S)NC(=O)C(c2ccccc2)c2ccccc2)c1 | inactive |
| C/C(=N\NC(N)=S)c1ccncc1 | inactive |
| CCOc1ccc(S(=O)(=O)N2CCN(C(=S)NCC3CCCO3)CC2)cc1 (centres undefined) | inactive |
| O=S(=O)(NCCCc1ccccc1)c1ccc(Br)cc1 | inactive |
| Cc1ccccc1NC(=O)COc1cccc2c1CCNC2=O | inactive |
| COc1ccc(NC(=O)CSc2nc(N)c(-c3ccccc3)c(=O)[nH]2)cc1 | inactive |
| CC1(C)S[C@@H]2[C@H](NC(=O)COc3ccccc3)C(=O)N2C1C(=O)OCc1ccccc1 (some centres undefined) | inactive |
| CCCCn1c(N)c(N(CC(C)C)C(=O)c2ccc(-n3c(C)ccc3C)cc2)c(=O)[nH]c1=O | inactive |
| CCNC(=O)CC1C(=O)N(c2ccc(F)cc2)C(=O)N1Cc1cccs1 (centres undefined) | inactive |
| O=C(Nc1ccncc1)c1ccccc1[N+](=O)[O-] | inactive |
| CC12CCC(=O)N1C(C(=O)Nc1ccc(F)c(F)c1F)CS2 (centres undefined) | inactive |
| Cn1cc([N+](=O)[O-])c(C(=O)Nc2cnn(Cc3ccc(F)cc3)c2)n1 | inactive |
| COc1ccc(OCCC(=O)c2ccc(OC)cc2)cc1 | inactive |
| CCOC(=O)c1cc(NC(=O)c2cccnc2)ccn1 | inactive |
| Cc1ccc(CSCC(N)C(=O)O)cc1 (centres undefined) | inactive |
| Cc1ccc(S(=O)(=O)N2CCCCC2)cc1C(=O)N(C)CC(=O)Nc1cccc(F)c1 | inactive |
| CC1(c2ccccc2)NC(=O)N(CC(=O)Nc2cc(Cl)ccc2N2CCOCC2)C1=O (centres undefined) | inactive |
| CNCC(O)c1ccc(O)c(O)c1 (centres undefined) | -5.02 (active) |
